Screens (PubChem BioAssay)
PfHsp90 yeast 2 = inhibits growth of yeast expressing Plasmodium falciparum Hsp90; S. cerevisiae expressing PfHsp90, BacTiter-Glo ATP, 48 h; yeast lacking PDR1 and PDR3 efflux regulators; inhibition, % at 9.4 µM; 310,000 tested, 0.32% active; AID 504621;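 active = every replicate shows inhibition above about 80%, whatever the replicate mean, limit read from the data; inconclusive = mean inhibition reaches the set limit but some replicate falls short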
Beta apoptosis = beta cell apoptosis inhibition; 300,000 tested, 0.8% active; INS-1E cytokine-induced death, ATP luminescence, 48 h; percent of positive-control rescue, neutral wells zero; AID 435005; protection from apoptosis, % (concentration not given with the values);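 active = Every replicate reaches about 75%, or at least half do and their mean reaches it too, limit read from the data; inconclusive = At least half of replicates reach the limit but their mean does not; inactive = Under half of replicates reach the limit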;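 note: higher means more ATP so stronger rescue from cytokine killing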
Shn3 inh set2 = Schnurri-3 reporter inhibition in Clone20 osteoblasts. Clone20 osteoblast Shn3 3'UTR firefly luciferase, 24 h. inhibition, % at 12.5 µM. 360,000 tested, 0.52% active. AID 588674;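 active = mean inhibition of at least 75% with every replicate also reaching 75%; inconclusive = mean inhibition at least 75% but some replicate below; inactive = mean inhibition below 75%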
CSC inhib = cancer stem cell inhibition; cancer stem cell-like cells viability, luminescence; inhibition, % at 7.5 µM; 300,000 tested, 1.1% active; AID 2717; in the data active = inhibition above about 75%; inconclusive = no clear call, values can overlap the other calls; tested in HMLE shEcad cells
Calb FLC = C. albicans growth modulation with fluconazole; C. albicans CaCi-2 (fluconazole-resistant clinical isolate) + fluconazole, Alamar Blue growth, 48 h; growth inhibition, % (no concentration beside the values); 300,000 tested, 0.57% active; AID 1979;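 active = growth inhibition above about 58% in most replicates, limit read from the data, passing the limit was not always enough; inconclusive = exactly half the replicates above a set limit; inactive = most replicates below a set limit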;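 note: all wells also contain fluconazole at 8 µg/ml as a sub-toxic cotreatment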
Hits are given with their value. This is a sample that favours compounds with a hit; in the whole collection about 2.2% have one here.

For CC(=O)Oc1ccccc1/C=C/c1ccc2ccccc2[n+]1C the results were PfHsp90 yeast 2 inactive, Beta apoptosis inactive, Shn3 inh set2 inactive, CSC inhib inactive and Calb FLC inactive.
For COc1ccc(NC(=O)C2CC(c3ccccc3Cl)=NO2)cc1 (stereo not given) the results were PfHsp90 yeast 2 inactive, Beta apoptosis inactive, Shn3 inh set2 inactive, CSC inhib inactive and Calb FLC inactive.
CC1=NN(C(N)=S)C(=O)C1N=Nc1cccc2ccccc12 (stereo not given) was read as Beta apoptosis inactive, CSC inhib inactive and Calb FLC 108.0.
Screening CC1(C(=O)NS(=O)(=O)c2ccc(Cl)cc2)CCN1C(=O)C/C=C/c1ccccc1 (stereo not given) returned Shn3 inh set2 inactive.
For Cc1ccc(OCCn2c(=S)[nH]c3ccccc32)c(C(C)C)c1 the results were PfHsp90 yeast 2 inactive, Beta apoptosis inactive, Shn3 inh set2 inactive, CSC inhib 101 and Calb FLC inactive.
`O=C1O/C(=C/c2ccccc2)c2ccccc21` gave PfHsp90 yeast 2 inactive, Beta apoptosis inactive, Shn3 inh set2 inactive, CSC inhib inactive and Calb FLC inactive.
Screening Nc1nn(-c2ccccc2)c(N)c1N=Nc1ccc2c(c1)OCO2 returned PfHsp90 yeast 2 inactive, Beta apoptosis inactive, Shn3 inh set2 inactive, CSC inhib inactive and Calb FLC inactive.
For Cc1cccc(NC2=NC(=S)N(c3cccc(C(=O)O)c3)C23CCCCC3)c1 the results were PfHsp90 yeast 2 inactive, Beta apoptosis inactive, Shn3 inh set2 inactive, CSC inhib inactive and Calb FLC 103.7.
`CCCCN(C)c1c(C)nc2ccc(C(=O)N(C)CCN(C)C)cn12` gave Shn3 inh set2 inactive.
`CNc1nc(SCc2ccccc2Cl)nc2c1CCCC2` gave PfHsp90 yeast 2 inactive, Beta apoptosis inactive, Shn3 inh set2 inactive, CSC inhib 79 and Calb FLC inactive.
For COc1ccccc1-c1sc2ccccc2c1-c1ccc(OCCN2CCOCC2)cc1 the results were PfHsp90 yeast 2 inactive and Shn3 inh set2 inactive.
Screening CCOc1cc(C(=O)CSc2nnc(CNc3ccc(Cl)cc3)o2)ccc1NC(=O)CC returned PfHsp90 yeast 2 inactive, Beta apoptosis inactive, Shn3 inh set2 84.4, CSC inhib inactive and Calb FLC inactive.
O=C(O)c1cnc(-c2ccccc2)nc1Sc1ccc(Cl)cc1Cl was read as Shn3 inh set2 inactive, CSC inhib inactive and Calb FLC 106.
`COc1c(Br)cc([N+](=O)[O-])c(OC)c1C(=O)NC(=O)Nc1c(Cl)cccc1Cl` gave PfHsp90 yeast 2 inactive, Shn3 inh set2 inactive, CSC inhib inactive and Calb FLC 84.
For N#CC1=C(SCC(=O)c2ccc(Br)cc2)NC2=C(C(=O)CCC2)C1c1ccco1 (stereo not given) the results were PfHsp90 yeast 2 inactive, Shn3 inh set2 inactive and CSC inhib 91.
C/C(=N/NC(=O)c1ccc(C(C)(C)C)cc1)c1ccccn1 was read as PfHsp90 yeast 2 inactive, Beta apoptosis 111, Shn3 inh set2 inactive, CSC inhib inactive and Calb FLC inactive.
CC(C)NC(=O)c1ccc2c(=O)n(C3CCCC3)c(=S)[nH]c2c1 was read as Beta apoptosis inactive, Shn3 inh set2 inactive, CSC inhib inactive and Calb FLC inactive.
For CC(C)C[C@@H](CN1CCC[C@@H]1CN1C(=S)NC[C@@H]1Cc1ccc(O)cc1)N1C[C@H](Cc2ccc(O)cc2)N(CC2CCCCC2)C1=S the results were Shn3 inh set2 inactive.
`CCCC(=O)NC(c1cccc([N+](=O)[O-])c1)c1ccc2cccnc2c1O` (stereo not given) gave Shn3 inh set2 87.
`O=C(Nc1ccc(F)cc1)c1nc(S(=O)(=O)Cc2ccccc2)ncc1Cl` gave PfHsp90 yeast 2 96, Beta apoptosis inactive, Shn3 inh set2 94, CSC inhib 108 and Calb FLC inactive.
For CC1CC(C)CN(c2ncc3c(n2)CC(c2ccccc2Cl)CC3=O)C1 (stereo not given) the results were PfHsp90 yeast 2 inactive, Beta apoptosis inactive, Shn3 inh set2 inactive, CSC inhib 84 and Calb FLC inconclusive.
C[C@H](CO)N1C[C@H](C)[C@@H](CN(C)S(=O)(=O)c2ccc(F)cc2)Oc2ccc(NC(=O)Nc3ccccc3)cc2C1=O was read as PfHsp90 yeast 2 inactive, Beta apoptosis inactive, Shn3 inh set2 inactive and CSC inhib inactive.
COc1ccc(NCc2nnc(SCC(=O)c3ccc(OC)cc3)o2)cc1 was read as PfHsp90 yeast 2 inactive, Beta apoptosis inactive, Shn3 inh set2 inactive, CSC inhib inactive and Calb FLC inactive.
CC1(C)CC(=O)C(CSC(=O)c2ccccc2)C(=O)C1 was read as Shn3 inh set2 inactive.
`COc1ccc(OC)c(NC(=O)Nc2c(O)ccc3ccccc23)c1` gave PfHsp90 yeast 2 inactive, Beta apoptosis inactive, Shn3 inh set2 inactive, CSC inhib inactive and Calb FLC inactive.
`O=C(O)c1cnc(-c2ccccc2)nc1Sc1cccc(Cl)c1` gave Beta apoptosis inactive, Shn3 inh set2 inactive, CSC inhib inactive and Calb FLC inactive.
For C=CCc1cccc(/C=N/NC(=O)CNc2cccc3ccccc23)c1O the results were PfHsp90 yeast 2 inactive, Shn3 inh set2 inactive, CSC inhib inactive and Calb FLC 92.
For Cc1cc(C)[n+](-c2ccc(Oc3ccccc3)c(S(=O)(=O)[O-])c2)[nH]1 the results were PfHsp90 yeast 2 inactive, Beta apoptosis inactive, Shn3 inh set2 inactive, CSC inhib inactive and Calb FLC inactive.
`O=[N+]([O-])c1cccc(C=Nc2cccc3ccccc23)c1O` gave PfHsp90 yeast 2 inactive, Beta apoptosis inactive, Shn3 inh set2 inactive, CSC inhib inactive and Calb FLC 100.9.
CCN(Cc1nc2ccccc2c(=O)[nH]1)C(=O)c1ccc(C)c(NC(=O)c2ccco2)c1 was read as PfHsp90 yeast 2 inactive, Beta apoptosis inactive and Shn3 inh set2 inactive.
O=C(Nc1ccc(N2CCCCC2)cc1)c1cccnc1 was read as PfHsp90 yeast 2 inactive, Beta apoptosis inactive, Shn3 inh set2 inactive, CSC inhib inactive and Calb FLC inactive.
Screening O=C(/C(=C/O)N=Nc1cccc(C(F)(F)F)c1)c1ccccc1 returned PfHsp90 yeast 2 108, Beta apoptosis inactive, Shn3 inh set2 inactive, CSC inhib inactive and Calb FLC inconclusive.
CC(=O)Oc1cc(C(=O)OCC(=O)NC23CC4CC(CC(C4)C2)C3)cc(OC(C)=O)c1OC(C)=O was read as PfHsp90 yeast 2 inactive and Shn3 inh set2 91.
C/C(=N\NC(=O)c1cc(Br)ccc1O)c1ccccn1 was read as PfHsp90 yeast 2 inactive, Beta apoptosis 105, Shn3 inh set2 inactive, CSC inhib 96 and Calb FLC inactive.
Cc1ccc(O)c(N=Cc2cc(Cc3ccccc3)cc([N+](=O)[O-])c2O)c1 was read as PfHsp90 yeast 2 100.9, Shn3 inh set2 inactive and Calb FLC 97.8.
Screening C=CCn1c(N)nc2ccccc21 returned PfHsp90 yeast 2 inactive, Beta apoptosis inactive, Shn3 inh set2 inactive, CSC inhib inactive and Calb FLC 82.3.
